# In PubChem BioAssay:
# Values joined by “and” are separate entries in the source; they are usually repeats but may differ in a detail not shown here. Equal values may be shown once. Active and inactive are the calls of the source.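 Rule for the calls, unless noted: active = compounds whose cell count with miR-34 switched on is under 0.7 times the count with it off; inactive = the rest.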
# Columns and labels:
# [1] = viability loss with induced miR-34 in A549 – imaging, A549 dox-inducible miR-34, nuclei and caspase counts, primary screen (AID 1347080); conditions: A549 miR-34 inducible, Hoechst nuclei count, 48 h; note: test concentration not given here
# [2] = galactose survival enhancers in mitochondrial complex I cybrids – cell-based, galactose medium, ATP luminescence, primary screen (AID 1645843;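 active = z-score of at least 1.8 in each of two replicates, scored against plate mean and spread of sample wells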;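 note: positive z means more ATP and so rescue of galactose-driven cybrid death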); conditions: complex I mutant cybrid cells, 72 h, stronger effect = higher value
# [3] = stronger effect = lower value, cell number ratio, induced over uninduced
# [4] = measured here: relative caspase fold change +Dox/-Dox
# [5] = measured here: total cells with miR-34 induction, stronger effect = lower value
# [6] = measured here: total cells without miR-34 induction
SMILES,"fold change [1, 3]","fold change [1, 4]","cell count [1, 5]","cell count [1, 6]",z-score [2]
CCOC(=O)O[C@]1(C(=O)OCCl)CCC2C3CCC4=CC(=O)C=C[C@]4(C)C3C(O)C[C@@]21C (stereo not given in full),0.961 (inactive),1.35,6110,6360,0.71 (inactive)
C=CC1=C(C(=O)O)N2C(=O)C(NC(=O)C(=NOCC(=O)O)c3csc(N)n3)C2SC1 (stereo not given),0.923 (inactive),0.894,8710,9440,0.065 (inactive)
O=C1C2CCCCC2C(=O)N1CCCCN1CCN(c2nsc3ccccc23)CC1 (stereo not given),0.926 (inactive),1.74,7810,8440,-1.79 (inactive)
CC(=O)OC1CC2CCC3C(CCC4(C)C3CC([N+]3(C)CCCCC3)C4OC(C)=O)C2(C)CC1[N+]1(C)CCCCC1 (stereo not given),0.885 (inactive),2.7,8890,10000,0.825 (inactive)
CC(=O)O[C@@]12COC1CC(O)[C@@]1(C)C(=O)C(O)C3=C(C)C(OC(=O)C(O)C(NC(=O)OC(C)(C)C)c4ccccc4)C[C@](O)(C(OC(=O)c4ccccc4)C21)C3(C)C (stereo not given in full),1.14 (inactive),1.25,3410,2990,-1.09 (inactive)
CC(C)(C)NC(=O)C1CCC2C3CCC4NC(=O)C=C[C@]4(C)C3CC[C@]12C (stereo not given in full),0.939 (inactive),1.36,8850,9430,0.345 (inactive)
CC(CCC(=O)O)C1CCC2C3C(=O)CC4CC(=O)CC[C@]4(C)C3CC(=O)[C@]12C (stereo not given in full),0.951 (inactive),0.625,9350,9830,0.29 (inactive)
Cc1ccsc1C(=CCCN1CCCC(C(=O)O)C1)c1sccc1C (stereo not given),0.928 (inactive),1.05,8550,9210,1.02 (inactive)
CC(=O)C1CCC2C3CCC4=CC(=O)CC[C@]4(C)C3CC[C@]12C (stereo not given in full),0.861 (inactive),1.42,7200,8360,-0.365 (inactive)
C#C[C@]1(O)CCC2C3CCC4=CC(=O)CCC4C3CC[C@@]21CC (stereo not given in full),0.905 (inactive),1.25,8490,9390,0.65 (inactive)
COc1cc(C=Cc2ccc(O)cc2)cc(OC)c1,0.943 (inactive),1.26,6760,7170,-1.52 (inactive)
CCC1=CC2CN(C1)Cc1c([nH]c3ccccc13)[C@@](C(=O)OC)(c1cc3c(cc1OC)N(C)C1[C@@](O)(C(=O)OC)C(OC(C)=O)[C@]4(CC)C=CCN5CC[C@]31C54)C2 (stereo not given in full),1.19 (inactive),1.47,1620,1360,-1.06 (inactive)
CC(C)(C)NC(=O)C1CC2CCCCC2CN1CC(O)C(Cc1ccccc1)NC(=O)C(CC(N)=O)NC(=O)c1ccc2ccccc2n1 (stereo not given),1.12 (inactive),1.27,4860,4350,-1.52 (inactive)
CC#C[C@]1(O)CCC2C3CCC4=CC(=O)CCC4=C3C(c3ccc(N(C)C)cc3)C[C@@]21C (stereo not given in full),0.84 (inactive),0.861,5600,6670,-0.035 (inactive)
COCC1=C(C(=O)OC(C)OC(=O)OC(C)C)N2C(=O)C(NC(=O)C(=NOC)c3csc(N)n3)C2SC1 (stereo not given),0.946 (inactive),1.68,9860,10400,0.625 (inactive)
CC=CC(=O)N(CC)c1ccccc1C,0.962 (inactive),1.8,9730,10100,0.595 (inactive)

SMILES,"fold change [1, 3]","fold change [1, 4]","cell count [1, 5]","cell count [1, 6]",z-score [2]
Nc1ncnc2c1ncn2C1OC(CO)CC1O (stereo not given),0.896 (inactive),2.91,8910,9950,-0.825 (inactive)
CC(C)OC(=O)CCCC=CCC1C(O)CC(O)C1CCC(O)CCc1ccccc1 (stereo not given),1 (inactive),2.41,9620,9620,-1.17 (inactive)
CN(C)C1C(=O)C(C(=O)NCN2CCCC2)=C(O)[C@@]2(O)C(=O)C3=C(O)c4c(O)cccc4[C@@](C)(O)C3CC12 (stereo not given in full),0.983 (inactive),1.25,8500,8650,0.465 (inactive)
Nc1nc(Cl)nc2c1ncn2C1OC(CO)C(O)C1O (stereo not given),1.26 (inactive),0.688,2120,1680,-0.02 (inactive)
C=CC1=C(C(=O)O)N2C(=O)C(NC(=O)C(=NO)c3csc(N)n3)C2SC1 (stereo not given),0.914 (inactive),1.91,9440,10300,0.13 (inactive)
COc1cccc2c1C(=O)c1c(O)c3c(c(O)c1C2=O)C[C@@](O)(C(=O)CO)CC3OC1CC(N)C(O)C(C)O1 (stereo not given in full),0.969 (inactive) and 1 (inactive),0.932 and 0.974,1960 and 2320,2030 and 2320,-1.87 (inactive) and -1.86 (inactive)
O=C1c2cccc3c2C(CCC3)CN1C1CN2CCC1CC2 (stereo not given),1.56 (inactive),0.609,5340,3420,-0.005 (inactive)
O=C(OC1C(Oc2ccccc2COC(=O)C2(O)C=CCCC2=O)OC(CO)C(O)C1O)c1ccccc1 (stereo not given),0.897 (inactive),1.99,1640,1830,-1.2 (inactive)
CN1C2CC(OC(=O)C(CO)c3ccccc3)CC1C1OC12 (stereo not given),0.901 (inactive),2.66,9400,10400,0.87 (inactive)
CC=C1C2C=C(C)C[C@]1(N)c1ccc(=O)[nH]c1C2,0.883 (inactive),1.22,10100,11400,0.9 (inactive)
NC(C(=O)NC1C(=O)N2C(C(=O)O)=C(Cl)CSC12)c1ccccc1 (stereo not given),1.39 (inactive),0.686,9470,6800,0.295 (inactive)
COCc1c(C(C)C)nc(C(C)C)c(C=CC(O)CC(O)CC(=O)O)c1-c1ccc(F)cc1 (stereo not given),1.06 (inactive),2.76,1210,1140,-1.86 (inactive)
C=CCC1C=C(C)CC(C)CC(OC)C2O[C@@](O)(C(=O)C(=O)N3CCCCC3C(=O)OC(C(C)=CC3CCC(O)C(OC)C3)C(C)C(O)CC1=O)C(C)CC2OC (stereo not given in full),1.03 (inactive),1.03,5920,5760,0.96 (inactive)
COc1cc(CC(CO)C(CO)Cc2ccc(O)c(OC)c2)ccc1O (stereo not given),1.4 (inactive),0.831,8290,5940,0.405 (inactive)
CC[C@]1(O)CC2CN(CCc3c([nH]c4ccccc34)[C@@](C(=O)OC)(c3cc4c(cc3OC)N(C=O)C3[C@@](O)(C(=O)OC)C(OC(C)=O)[C@]5(CC)C=CCN6CC[C@]43C65)C2)C1 (stereo not given in full),0.746 (inactive),1.38,1340,1800,-1.05 (inactive)
